SMILES strings stand for the structures. The panel holds about 79,000 compounds, 15% with a hit somewhere; the sample as a whole holds those more often. Unmarked numbers belong to inactive results. The source made the active and inactive calls. Cut-off read from the data, not from the text of the source: active = growth inhibition above about 70%; inactive = the rest.

The record followed here is PubChem BioAssay (NCI).

One assay is described as follows: NCI Yeast Anticancer Drug Screen. Data for the sgs1 mgt1 strain (AID 161).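 Note: 0% = growth of cultures given vehicle only.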 Particulars: S. cerevisiae sgs1 mgt1 strain, at 5.0 µM (retest, dose inferred, filed as 0.5), active compounds read high. In outline: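 Genetically altered yeast, compound exposure, growth inhibition relative to vehicle.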
As for `C/C(=N\NC(=S)SCc1ccccc1)c1ccccn1`, the growth inhibition was -1%.

For `CC[C@@]1(O)C(=O)OCc2c1cc1n(c2=O)Cc2cc3c(N)cccc3nc2-1`, the growth inhibition is 1%.

On to `CN(C)c1ccc(Sc2ccc3nc(N)nc(N)c3c2)cc1`, for which the growth inhibition is 29%.

As for `CC(=O)OCCOCNC(=S)N/N=C(\C)c1cnccn1`, the growth inhibition was -15%.

Turning to `COc1cc(C2SCC(=O)N2c2ccc(-c3ccc(-n4c(-c5ccccc5)nc5ccccc5c4=O)cc3)cc2)cc(OC)c1OC` (stereo not given), the growth inhibition was 8%.

On to `O=C(NNc1ccnc2cc(Cl)ccc12)/C(=C\c1ccccc1Cl)NC(=O)c1ccccc1`, for which the growth inhibition was -8%.

With `CSC(=S)Nc1cccc(C)n1`, the growth inhibition is -18%.

On to `O=C(/C=C\c1ccc(Cl)cc1Cl)c1cccs1`, for which the growth inhibition is 0%.

Turning to `CN(C)c1ccc(C(C#N)=C(C#N)C#N)cc1`, the growth inhibition was -47%.

On to `COc1cc(/C=C2\CCc3ccccc3C2=O)cc(OC)c1OC`, for which the growth inhibition was 5%.

Consider `CC(C)/C(Cl)=N\OC(=O)Nc1cccc(Cl)c1`, for which the growth inhibition is -17%.

As for `CC1(C)[C@@H]2CC[C@]1(C)[C@H](OC(=O)CSC#N)C2`, the growth inhibition was 28%.

With `NNC(=O)CCc1ccc2ccc3ccccc3c2c1`, the growth inhibition was -6%.

`COc1ccc(/C(C)=N/OC(=O)c2c(-c3ccccc3Cl)noc2C)cc1CN1CCOCC1`: the growth inhibition was -16%.

For `C=CC(C)(O)CCC1C(=C)C(O)CC2C(C)(C)CCCC12C` (stereo not given), the growth inhibition is -23%.

As for `S=C(Nc1ccc(Cl)c(Cl)c1)SCc1ccc2c(c1)OCO2`, the growth inhibition is 77% (active).

With `COc1cc(C2C3=C(COC3=O)Oc3cc4c(cc32)OCO4)ccc1O` (stereo not given), the growth inhibition was 77% (active).

For the molecule `Nc1nc(-c2cccnc2)cc(-c2cc(-c3cccnc3)nc(N)n2)n1`, the growth inhibition was 19%.

Regarding `COC1=CC(=O)C2C(C1=O)C(c1ccc(Cl)cc1)[C@@H]2C` (stereo not given in full), the growth inhibition is -10%.

As for `c1ccc(-c2nc3cccnc3s2)cc1`, the growth inhibition was -5%.

In the case of `CCCN(CCC)CC(O)c1cc(-c2ccc(Cl)cc2)nc2c(C)c(Cl)ccc12` (stereo not given), the growth inhibition is 36%.

As for `O=C(Nc1ccccc1)OCCc1ccc(Cl)c(Cl)c1`, the growth inhibition was 8%.

Regarding `CC(O)C(O)C(O)C(/C=N\Nc1ccccc1)=N/Nc1ccccc1` (stereo not given), the growth inhibition was 3%.

As to `C#CCCCc1ccccc1`, the growth inhibition is -9%.

As to `CC(=O)Cc1ccc[cH-]1.[Fe+2].c1cc[cH-]c1`, the growth inhibition is -4%.

As to `Cc1cc(I)ccc1N`, the growth inhibition is -1%.

Take `FC(F)(F)c1cc(NC(=S)N2c3ccccc3-n3cccc3C2c2cccnc2)cc(C(F)(F)F)c1` (stereo not given): the growth inhibition was -3%.

As to `CC(C(=O)N1C(=O)N(C(=O)[C@H](C)C(O)c2ccccc2)[C@H](c2ccccc2)[C@H]1c1ccccc1)[C@@H](O)c1ccccc1` (stereo not given in full), the growth inhibition is -12%.

On to `Oc1cccc2c(Cl)ccnc12`, for which the growth inhibition is -5%.

Consider `O=C1C=CC(=C(c2ccccc2)c2ccccc2)c2ccccc21`, for which the growth inhibition is 43%.

The assay is the same for the next values; noted with them: S. cerevisiae sgs1 mgt1 strain, at 50.0 µM (retest, dose inferred, filed as 5.0), active compounds read high.
`C/C(=N\NC(=S)SCc1ccccc1)c1ccccn1`: the growth inhibition was 95% (active).

Consider `CC[C@@]1(O)C(=O)OCc2c1cc1n(c2=O)Cc2cc3c(N)cccc3nc2-1`, for which the growth inhibition was 14%.

With `CN(C)c1ccc(Sc2ccc3nc(N)nc(N)c3c2)cc1`, the growth inhibition is 67%.

For the molecule `CC(=O)OCCOCNC(=S)N/N=C(\C)c1cnccn1`, the growth inhibition is 43%.

Take `COc1cc(C2SCC(=O)N2c2ccc(-c3ccc(-n4c(-c5ccccc5)nc5ccccc5c4=O)cc3)cc2)cc(OC)c1OC` (stereo not given): the growth inhibition was 7%.

Take `O=C(NNc1ccnc2cc(Cl)ccc12)/C(=C\c1ccccc1Cl)NC(=O)c1ccccc1`: the growth inhibition was -37%.

Consider `CSC(=S)Nc1cccc(C)n1`, for which the growth inhibition is 29%.

As to `O=C(/C=C\c1ccc(Cl)cc1Cl)c1cccs1`, the growth inhibition is 71% (active).

With `CN(C)c1ccc(C(C#N)=C(C#N)C#N)cc1`, the growth inhibition is 60%.

For `COc1cc(/C=C2\CCc3ccccc3C2=O)cc(OC)c1OC`, the growth inhibition was 33%.

Take `CC(C)/C(Cl)=N\OC(=O)Nc1cccc(Cl)c1`: the growth inhibition is 83% (active).

Turning to `CC1(C)[C@@H]2CC[C@]1(C)[C@H](OC(=O)CSC#N)C2`, the growth inhibition was 97% (active).

Take `NNC(=O)CCc1ccc2ccc3ccccc3c2c1`: the growth inhibition is -14%.

In the case of `COc1ccc(/C(C)=N/OC(=O)c2c(-c3ccccc3Cl)noc2C)cc1CN1CCOCC1`, the growth inhibition is 98% (active).

Regarding `C=CC(C)(O)CCC1C(=C)C(O)CC2C(C)(C)CCCC12C` (stereo not given), the growth inhibition was 81% (active).

`S=C(Nc1ccc(Cl)c(Cl)c1)SCc1ccc2c(c1)OCO2`: the growth inhibition was 98% (active).

Take `COc1cc(C2C3=C(COC3=O)Oc3cc4c(cc32)OCO4)ccc1O` (stereo not given): the growth inhibition was 77% (active).

In the case of `Nc1nc(-c2cccnc2)cc(-c2cc(-c3cccnc3)nc(N)n2)n1`, the growth inhibition was 15%.

`COC1=CC(=O)C2C(C1=O)C(c1ccc(Cl)cc1)[C@@H]2C` (stereo not given in full): the growth inhibition was 98% (active).

In the case of `c1ccc(-c2nc3cccnc3s2)cc1`, the growth inhibition is 18%.

As to `CCCN(CCC)CC(O)c1cc(-c2ccc(Cl)cc2)nc2c(C)c(Cl)ccc12` (stereo not given), the growth inhibition was 97% (active).

Consider `O=C(Nc1ccccc1)OCCc1ccc(Cl)c(Cl)c1`, for which the growth inhibition was 54%.

With `CC(O)C(O)C(O)C(/C=N\Nc1ccccc1)=N/Nc1ccccc1` (stereo not given), the growth inhibition was 56%.

In the case of `C#CCCCc1ccccc1`, the growth inhibition is 15%.

With `CC(=O)Cc1ccc[cH-]1.[Fe+2].c1cc[cH-]c1`, the growth inhibition is 12%.

Turning to `Cc1cc(I)ccc1N`, the growth inhibition was 92% (active).

`FC(F)(F)c1cc(NC(=S)N2c3ccccc3-n3cccc3C2c2cccnc2)cc(C(F)(F)F)c1` (stereo not given): the growth inhibition is 69%.

Consider `CC(C(=O)N1C(=O)N(C(=O)[C@H](C)C(O)c2ccccc2)[C@H](c2ccccc2)[C@H]1c1ccccc1)[C@@H](O)c1ccccc1` (stereo not given in full), for which the growth inhibition was 38%.

Regarding `Oc1cccc2c(Cl)ccnc12`, the growth inhibition was 99% (active).

As for `O=C1C=CC(=C(c2ccccc2)c2ccccc2)c2ccccc21`, the growth inhibition is 93% (active).
